Laboratory results: PubChem BioAssay (NCI)
This is part of a sample that, as a whole, favours compounds with a hit. Of some 79,000 tested, about 15% had one in any assay. Activity calls are given as the source filed them. Rule as the data show it: active = growth inhibition above about 70%; inactive = the rest.

Columns and labels:
[1] = NCI Yeast Anticancer Drug Screen. Data for the rad52 strain (AID 147);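 also: 0% = growth of vehicle-treated control cultures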; details: S. cerevisiae rad52 mutant growth inhibition, stronger effect = higher value
In short: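 Genetically altered yeast (DNA damage repair defect) treated with compound; inhibition calculated relative to vehicle.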

[2] = NCI Yeast Anticancer Drug Screen. Data for the wt1 strain (AID 149);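 also: 0% = growth of vehicle-treated wt1 cultures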; details: S. cerevisiae wt1 strain (SPY 50644) growth inhibition, stronger effect = higher value
In short: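 Yeast wt1 strain exposed to compounds; growth inhibition measured relative to vehicle-treated controls.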

[3] = NCI Yeast Anticancer Drug Screen. Data for the rad50EPP+ strain (AID 151);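 also: 0% = growth of vehicle-treated control cultures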; details: S. cerevisiae rad50 mutant strain, stronger effect = higher value
In short: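 Strain rad50EPP+; compound exposure; % growth inhibition vs vehicle.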

[4] = NCI Yeast Anticancer Drug Screen. Data for the mgt1 strain (AID 153); details: S. cerevisiae mgt1 mutant growth inhibition, stronger effect = higher value
In short: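 Read-out: yeast growth inhibition vs vehicle control. Strain mgt1, drawn from a panel altered in DNA damage repair or cell cycle control.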

[5] = NCI Yeast Anticancer Drug Screen. Data for the rad50 strain (AID 155);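 also: 0% = growth of vehicle-only cultures of the same strain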; details: S. cerevisiae rad50 strain growth inhibition, stronger effect = higher value
In short: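 Yeast carrying a defined DNA repair defect were exposed to test compounds, and growth was compared with vehicle-treated controls to give percent inhibition.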

[6] = NCI Yeast Anticancer Drug Screen. Data for the mec2-1 strain (AID 157); details: S. cerevisiae mec2-1 strain, stronger effect = higher value
In short: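 Cells of the genetically defined mec2-1 yeast strain are incubated with test compound. Inhibition of growth is calculated against vehicle-treated controls.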

[7] = NCI Yeast Anticancer Drug Screen. Data for the rad14 strain (AID 159);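 also: 0% = growth of vehicle-treated control cultures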; details: S. cerevisiae rad14 strain growth inhibition, stronger effect = higher value
In short: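 Yeast cells carrying a defined DNA-repair defect were exposed to compounds, and growth inhibition was calculated relative to vehicle-treated control cultures.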

[8] = NCI Yeast Anticancer Drug Screen. Data for the sgs1 mgt1 strain (AID 161);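 also: 0% = growth of cultures given vehicle only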; details: S. cerevisiae sgs1 mgt1 strain, stronger effect = higher value
In short: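 Mutant yeast exposed to compound; growth scored against vehicle-only wells.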

[9] = NCI Yeast Anticancer Drug Screen. Data for the CLN2oe strain (AID 163);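 also: 0% = growth of vehicle-only control cultures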; details: S. cerevisiae CLN2oe strain, stronger effect = higher value
In short: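 Strain altered in cell-cycle control, incubated with compound; growth compared to solvent-treated controls.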

[10] = NCI Yeast Anticancer Drug Screen. Data for the cln2 rad14 strain (AID 165);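 also: 0% = growth equal to vehicle treated cultures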; details: S. cerevisiae cln2 rad14 strain, stronger effect = higher value
In short: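 The screen exposed genetically defined yeast (cln2 rad14) to test compounds and scored growth inhibition relative to vehicle-treated controls.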

[11] = NCI Yeast Anticancer Drug Screen. Data for the bub3 strain (AID 167); details: S. cerevisiae bub3 mutant strain, stronger effect = higher value
In short: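 Compounds were applied to a genetically altered yeast strain carrying a cell-cycle control defect. Growth inhibition was scored against vehicle-treated controls.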

[12] = NCI Yeast Anticancer Drug Screen. Data for the wt2 strain (AID 169);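 also: 0% = growth of vehicle-treated yeast cultures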; details: S. cerevisiae wt2 strain growth inhibition, stronger effect = higher value
In short: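 Steps: yeast strain treated with compound; growth recorded; inhibition calculated relative to cultures given vehicle alone.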

[13] = NCI Yeast Anticancer Drug Screen. Data for the mlh1 strain (AID 171);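 also: 0% = growth of vehicle-treated control cultures of the same strain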; details: S. cerevisiae mlh1 strain growth inhibition, stronger effect = higher value
In short: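 Yeast screen: mutant strain plus compound, growth scored against vehicle control wells.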

[14] = NCI Yeast Anticancer Drug Screen. Data for the sgs1 strain (AID 173);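 also: 0% = growth of vehicle-only control cultures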; details: S. cerevisiae sgs1 mutant, stronger effect = higher value
In short: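 Inhibition of yeast growth served as the measure. The mutant strain was treated with each compound, and growth was normalised to cultures receiving vehicle alone.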

[15] = NCI Yeast Anticancer Drug Screen. Data for the mlh1 rad18 strain (AID 175); details: S. cerevisiae mlh1 rad18 strain growth inhibition, stronger effect = higher value
In short: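 Compound-treated yeast growth, normalised to vehicle controls. Strain bears defined DNA repair mutations.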

[16] = NCI Yeast Anticancer Drug Screen. Data for the rad18 strain (AID 177); details: S. cerevisiae rad18 mutant growth inhibition, stronger effect = higher value
In short: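 Inhibition values reflect reduced yeast growth compared with vehicle-treated controls, using a strain engineered with a DNA damage repair defect.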

[17] = at 5.0 µM (retest, dose inferred, filed as 0.5)
[18] = at 50.0 µM (retest, dose inferred, filed as 5.0)

Measured: growth inhibition

Cc1cc(N=Nc2ccc(S(=O)(=O)[O-])cc2)cc(C(=O)[O-])c1[O-].NC1CCCCC1N.[Na+].[Pt+4]
inactive: [1]; at 1.2 µM 6% | [1]; at 3.7 µM 33% | [2]; at 1.2 µM 3% | [2]; at 3.7 µM 44% | [3]; at 1.2 µM 25% | [4]; at 1.2 µM 34% | [4]; at 3.7 µM 66% | [5]; at 1.2 µM -23% | [5]; [17] 20% | [6]; at 1.2 µM 9% | [6]; [17] 32% | [7]; at 1.2 µM -4% | [7]; at 3.7 µM 52% | [8]; [17] 68% | [9]; at 1.2 µM 5% | [9]; at 3.7 µM 21% | [10]; [17] 49% | [11]; at 1.2 µM -21% | [11]; at 3.7 µM 40% | [11]; [17] 50% | [12]; at 1.2 µM -2% | [13]; at 1.2 µM 7% | [13]; at 3.7 µM 66% | [14]; at 1.2 µM 21% | [14]; at 3.7 µM 63% | [15]; [17] 33% | [16]; at 1.2 µM -26% | [16]; at 3.7 µM 42%
active: [1]; at 11.0 µM 99% | [1]; at 33.0 µM 98% | [1]; at 100.0 µM 98% | [2]; at 11.0 µM 98% | [2]; at 33.0 µM 98% | [2]; at 100.0 µM 98% | [3]; at 3.7 µM 95% | [3]; at 11.0 µM 99% | [3]; at 33.0 µM 99% | [3]; at 100.0 µM 98% | [4]; at 11.0 µM 99% | [4]; at 33.0 µM 99% | [4]; at 100.0 µM 98% | [5]; at 3.7 µM 84% | [5]; at 11.0 µM 98% | [5]; at 33.0 µM 98% | [5]; [18] 98% | [5]; at 50.0 µM 87.7% | [5]; at 100.0 µM 98% | [6]; at 3.7 µM 77% | [6]; at 11.0 µM 99% | [6]; at 33.0 µM 99% | [6]; [18] 99% | [6]; at 50.0 µM 91.2% | [6]; at 100.0 µM 98% | [7]; at 11.0 µM 98% | [7]; at 33.0 µM 98% | [7]; at 100.0 µM 98% | [8]; [18] 99% | [8]; at 50.0 µM 92% | [9]; at 11.0 µM 95% | [9]; at 33.0 µM 99% | [9]; at 100.0 µM 98% | [10]; [18] 97% | [10]; at 50.0 µM 92% | [11]; at 11.0 µM 99% | [11]; at 33.0 µM 98% | [11]; [18] 98% | [11]; at 50.0 µM 90.2% | [11]; at 100.0 µM 98% | [12]; at 3.7 µM 93% | [12]; at 11.0 µM 98% | [12]; at 33.0 µM 98% | [12]; at 100.0 µM 97% | [13]; at 11.0 µM 99% | [13]; at 33.0 µM 99% | [13]; at 100.0 µM 98% | [14]; at 11.0 µM 99% | [14]; at 33.0 µM 99% | [14]; at 100.0 µM 99% | [15]; [18] 98% | [15]; at 50.0 µM 85.8% | [16]; at 11.0 µM 97% | [16]; at 33.0 µM 98% | [16]; at 100.0 µM 98%
